# Assay results as given in ChEMBL document CHEMBL3988442, “University of Dundee, Small-Polar-MMV Screening Library” (2021).
# About 13,000 (27%) of roughly 48,000 compounds showed an effect of 50% or more. Some of the results follow.
# Tested on: Wolbachia pipientis
# Experiment: Anti-Wolbachia Cell-Based Screen
# Assay type: functional
# Design: scale not given: in the data most compounds retested in dose-response had high values
# Details: 5 µM
row,SMILES,Percent Effect [%]
1,Cc1cc(C[S+]([O-])CC(=O)NCc2ccccc2)no1 (configuration not stated),111.1
2,O=C(CCc1nccs1)N1CCCC(n2cccn2)C1 (configuration not stated),73.36
3,CC(=O)N1CCOC2(CCCN(C(=O)CCN3CCCCC3)C2)C1 (configuration not stated),-17.75
4,CC(NC1(CNC(=O)NC2CC2)CCOCC1)c1ccccc1 (configuration not stated),5.387
5,Cc1cc(C(=O)N2C[C@@H]3COC[C@]3(CN(C)C)C2)sc1C.O=C(O)C(F)(F)F,-22.46
6,O=C(c1ccco1)N1CCOCC2(C1)CN(c1ccccn1)C(=O)CO2 (configuration not stated),92.62
7,Cn1ccc(C(=O)NC2CCC23CCN(Cc2cnn(C)c2)CC3)c1.O=C(O)C(F)(F)F (configuration not stated),118.5
8,Cc1cnc(CN2CCCC(c3nc4ccccc4n3C(C)C)C2)o1 (configuration not stated),-8.983
9,CCCc1cc(C(=O)N2CCCC2c2cccnc2)[nH]n1 (configuration not stated),15.07
10,O=C(CC1CC1)N1Cc2nccn2CC(CN2CCCC2)C1 (configuration not stated),-4.92
11,CSCC(=O)N1CCCC(n2ccnc2C(C)C)C1 (configuration not stated),-4.829
12,Nc1ncc(C(=O)N2CCCC(N)CC2)c(-c2ccccc2)n1 (configuration not stated),-5.532
13,CC(C)(C)SCCCC(=O)N1CCC(Nc2cccnn2)CC1,-0.09307
14,COCCN1C(=O)CC(N2CCN(c3ccc(OC)cc3)CC2)C1=O (configuration not stated),6.624
15,CC(NC(=O)CCCOc1ccccc1Cl)c1ccncc1 (configuration not stated),-5.122
16,Cc1noc(C)c1CN1CCc2ncnc(-c3ccccc3)c2CC1.O=C(O)C(F)(F)F,91.91
17,Cc1nn(C)cc1C1=NS(=O)(=O)N(C)C(C(=O)Nc2ccc(Cl)cc2)=C1,140.7
18,Cc1nn2c(N3CCCC(C(N)=O)C3)cc(-c3ccccc3)nc2c1C (configuration not stated),-84.47
19,CCOCc1cnc2n1CCN(C(=O)Cc1cccs1)C2C (configuration not stated),1.059
20,O=C(O)C1(n2ccc(-c3ccco3)n2)CCN(Cc2ccccn2)CC1,96.1
21,CCN(C(=O)c1cc(C)nc2ccccc12)C1CC(=O)NC1=O (configuration not stated),9.266
22,Cc1n[nH]cc1CNCC1(c2ccccc2Cl)CCOCC1,10.52
23,Cc1nccn1-c1cc(CNC(=O)c2ccccn2)ccn1,-23.44
24,CN(CCN1CCN(c2ccccc2)CC1)C(=O)Nc1ccncc1,-6.47
25,COCc1cccc(NC(=O)NCc2ncc(C)c(OC)c2C)c1,-10.08

row,SMILES,Percent Effect [%]
1,Cc1ncncc1C(=O)N1CCCC1c1c(C)nn(C)c1Cl (configuration not stated),95.8
2,O=C(CCCn1ccnc1)N[C@H]1CN(C2CCCC2)C[C@@H]1C1CC1,-1.542
3,CCOc1ccc(C(C)Nc2ncnc3c2CCNC3)cc1OCC (configuration not stated),-5.441
4,CC[C@H]1CN(S(=O)(=O)c2ccc(OC)cc2)CC[C@H]1CC(=O)O,6.997
5,Cc1cc(C)c2ncn(CC(C)(C)CO)c(=O)c2c1,2.019
6,COc1ccc(C)cc1CSCCn1nc2ccccn2c1=O,4.389
7,CC(C(=O)N1CCC(Nc2cccnn2)CC1)n1ccnc1 (configuration not stated),3.754
8,NC(=O)Cn1ccnc1C1CCCN(Cc2nc3ccccc3s2)C1 (configuration not stated),1.02
9,Cc1nonc1C1CCCN1C(=O)CCc1cc2n(n1)CCCNC2 (configuration not stated),9.259
10,CN1CCN(c2cc(N3CCCC3CO)ncn2)Cc2ccccc21 (configuration not stated),10.62
11,Cc1nc(C)c(C)c(NCc2cnn3cccnc23)n1,-1.599
12,CN(C)C(=O)N1CCc2c(COCC3CC3)cncc2C1,-21.89
13,CO[C@H]1CNC[C@@H]1NC(=O)c1cc(C)nc2c(C)cc(C)cc12,0.2692
14,CS(=O)(=O)N1CCO[C@@H]2CN(Cc3ccc(F)cc3)CC[C@@H]2C1.O=C(O)C(F)(F)F,-0.3298
15,Cc1nc(-c2nnc[nH]2)sc1C(=O)N(Cc1cccnc1)C1CC1,1.946
16,CC(=O)NCCc1ccc(S(=O)(=O)N(CC(C)C)C(C)C)s1,-14.51
17,CCOc1ccc(C#N)cc1NCC(=O)NC1(C#N)CCCC1,87.98
18,CCN(CC(C)C#N)C(=O)CNc1ccc(F)c(C)c1 (configuration not stated),98.55
19,CC(C)c1nccn1CCC(=O)N1CCCC1c1cccn1C (configuration not stated),1.985
20,Cn1cc(C(=O)N2CCCCC2CCc2ccc(O)cc2)cn1 (configuration not stated),-2.601
21,COCCN(Cc1ccsc1)C(=O)c1c(C)cc(C)[nH]c1=O,-10.51
22,CC(C)(C)N1CC(c2ncc(-c3ccc4c(c3)OCCO4)[nH]2)CC1=O (configuration not stated),-4.995
23,Cc1nc(C)c2c(n1)CCN(C(=O)C1(C#N)CC1)CC2,-4.604
24,O[C@H]1[C@H](n2cc(CN3CCCC3)nn2)c2ccccc2C12CCNCC2,-10.15
25,O[C@@H]1C[C@H]2CN(Cc3ccccc3)[C@H](Cc3ccccc3)CN2C1,111.3

row,SMILES,Percent Effect [%]
1,O=C(c1cscn1)N1CCC2(COc3ncccc3S(=O)(=O)N2)C1 (configuration not stated),87.78
2,CC1CN(C(=O)CN(Cc2ccccc2Br)C2CC2)CCO1 (configuration not stated),15.13
3,COCC(=O)N1CCCn2c(CN3CCOCC3)nnc2C1.O=C(O)C(F)(F)F,114.9
4,O=C(c1cc(-c2ccc(O)cc2)n[nH]1)N1CCCC1c1cccnc1 (configuration not stated),-9.956
5,O=c1[nH]c(=O)n(CC(O)c2ccccc2Cl)cc1Cl (configuration not stated),-2.887
6,Cc1nc[nH]c1-c1c(-c2ccccc2)ncn1C1CCNC1 (configuration not stated),7.819
7,CCN(CC1CCCO1)C(=O)Nc1cccc(Cl)c1OC (configuration not stated),103.8
8,CC(C)NC(=O)[C@@H]1C[C@@H](N)CN1C(=O)CCSCc1ccccc1,-10.01
9,CN(C)CCC1CCCCN1Cc1cnc(-c2ccccn2)nc1 (configuration not stated),-28.12
10,O=C(NCCN1CCOCC1)c1ccn(-c2ccccc2F)n1,7.854
11,CS(=O)(=O)N1CCC(NC(=O)COc2ccc3ccccc3c2)CC1,103.7
12,COCCN1CCC2(CCCN(C(=O)c3cncn3C)C2)CC1.O=C(O)C(F)(F)F,-17.89
13,Cc1nn(C)c(C)c1OCC(=O)NCC(O)c1ccccc1F (configuration not stated),-4.984
14,COc1cccc(C(=O)N(C)C(C)c2c(C)n[nH]c2C)c1OC (configuration not stated),-15.68
15,O=C(NCC(O)COc1cccc(F)c1)C1(c2ccc(F)cc2)CC1 (configuration not stated),-1.107
16,Cn1nc(C(=O)NCc2cccc(Cn3ccnc3)c2)ccc1=O,-21.54
17,Cc1ncsc1CCC(=O)NC1CCN(c2ccc(Cl)nn2)CC1,-3.367
18,CCOc1ccnc(N2CCN(C(=O)CCc3ccncc3)CC2)n1,-7.253
19,Cc1ccc(C(=O)Nc2nnc(C3CC3)s2)c(-n2cnnn2)c1C,95.77
20,CN(Cc1cc(=O)c(O)co1)C1CCN(c2ccc(F)cc2)CC1,-14.07
21,Cl.NC(c1ccc(Cl)cc1)c1cccs1 (configuration not stated),-4.089
22,CS(=O)(=O)N1CCCC12CCCN(C(=O)c1ccno1)C2 (configuration not stated),-3.748
23,COc1cccc(C(=O)NC(c2ccccn2)[C@H]2CC[C@H](CN)CC2)c1 (some centres not stated),98.61
24,Cc1ccc(N2CCCc3sc(C(=O)NCc4ccc(C)o4)nc32)nn1,-0.9915
25,COC(=O)C1CN(Cc2ccn(-c3ccc(F)cc3)n2)C[C@@H](C)O1 (some centres not stated),-6.737

row,SMILES,Percent Effect [%]
1,Cc1ccccc1CN(CCN(C)C)C(=O)c1ccc2nccn2c1,-23.59
2,O=C(O)C1(Cc2cccc(-c3ccc(F)cc3)c2)CCOCC1,105.2
3,N#CCCn1nc(C(F)(F)F)c2c1CCCC2,118.8
4,Cc1ncc(-c2ccnc(N3CCC[C@@H]3CO)n2)c(-c2cccnc2)n1,102.7
5,O=C(CSc1ccccn1)N1C[C@H]2CC[C@@H]1CN(Cc1cscn1)C2,3.579
6,Cc1cccc(OC2CCN(c3ncc(C#N)cc3Cl)CC2)n1,-14.79
7,O=S(=O)(C1CC1)N1CCC2(CC1)COC(COc1cccnc1)C2 (configuration not stated),-3.155
8,Cc1cc(C2CCCN2C(=O)c2ccc(OCC(N)=O)cc2)no1 (configuration not stated),5.942
9,COc1ccc(-c2cc(CN)nc3ccnn23)cc1.Cl,124.4
10,Cc1ccc(NC(=O)NCCCc2n[nH]c(N)c2C#N)cc1,1.349
11,Cc1ccc(OCC2CCCN(Cc3ccc(CO)o3)C2)cc1 (configuration not stated),-15.89
12,CN(Cc1ccc([S+](C)[O-])cc1)c1ccc(Br)cn1 (configuration not stated),-27.32
13,CN1Cc2cc(F)ccc2N(CC(C)(C)O)CCC1=O,116.8
14,c1coc(-c2noc(CN3CC(n4cccn4)C3)n2)c1,-9.344
15,Cc1cc(C)cc(-c2ccc(CC3(C(=O)O)CCOCC3)cc2)c1,0.9737
16,CCc1ccccc1C(=O)N1CCN(S(C)(=O)=O)[C@@H](C)C1,7.255
17,CC(C)NC(=O)CS(=O)(=O)c1cc2c(cc1Cl)OCCO2,-3.378
18,Cc1[nH]c2ccccc2c1-c1ccnc(NC[C@H](O)CO)n1,2.314
19,O=C(NC1CC1)c1cccc(Oc2ccc3nncn3n2)c1,135.1
20,Cc1nn2cccnc2c1C(=O)N1CCCC(n2ccnc2)C1 (configuration not stated),4.541
21,CN(Cc1ccco1)Cc1cncc2c1CCN(c1ncccn1)C2.Cl.Cl,2.734
22,c1ccc(-c2cnc(CN3CCn4c(nnc4C4CC4)C3)o2)cc1,-9.736
